D2 PAM-1 = HTS Assay for Positive Allosteric Modulators of the Human D2 Dopamine Receptor: Primary Screen for Potentiators; D(2) dopamine receptor (Homo sapiens), P14416; HEK293 T-REx D2, calcium flux, EC20 dopamine potentiation; potentiation, % at 10 µM; 340,000 tested, 0.34% active;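 active means potentiation over 3 SD above the plate norm, cut at about 30% in these data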; further: 0% is about no effect
Target sequence (P14416 whole entry, looked up): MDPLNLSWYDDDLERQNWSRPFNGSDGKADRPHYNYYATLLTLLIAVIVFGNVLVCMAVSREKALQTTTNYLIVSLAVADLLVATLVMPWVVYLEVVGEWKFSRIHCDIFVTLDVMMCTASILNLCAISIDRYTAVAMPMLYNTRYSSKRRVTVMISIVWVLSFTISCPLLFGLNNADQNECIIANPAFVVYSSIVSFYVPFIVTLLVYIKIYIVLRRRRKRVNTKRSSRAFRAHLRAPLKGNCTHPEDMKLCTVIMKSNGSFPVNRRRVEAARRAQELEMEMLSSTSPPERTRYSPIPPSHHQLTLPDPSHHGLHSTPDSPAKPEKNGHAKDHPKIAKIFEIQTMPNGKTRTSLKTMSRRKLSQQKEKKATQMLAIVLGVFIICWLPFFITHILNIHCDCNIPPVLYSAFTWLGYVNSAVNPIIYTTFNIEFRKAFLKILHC
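Using a no-wash calcium dye in inducible, force-coupled HEK293 Trex cells expressing D2, we tracked fluorescence each second for 180 s after compound, then for 180 s after EC20 dopamine to detect augmented signalling.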
D2 PAM-2 = Beta-Arrestin HTS for Positive Allosteric Modulators of the Human D2 Dopamine Receptor: Potentiators. DiscoveRx D2 beta-arrestin cells, luminescence, 90 min; 100% = 57 uM dopamine signal. 360,000 tested, 0.23% active. potentiation, % (test concentration not listed). AID 624464, 2012; in the data active means potentiation above about 50%
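D2 cells co-treated with compound plus 50 nM dopamine (EC20) for 90 min at 37 deg C to detect potentiation. Beta-arrestin recruitment was read as enzyme-fragment luminescence after 1 h at ambient temperature. Full response was set by 57 uM dopamine.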
D2 antag = HTS Assay for Allosteric Antagonists of the Human D2 Dopamine Receptor: Primary Screen for Antagonists; 340,000 tested, 2% active; inhibition, % at 10 µM; HEK293 TREx D2 cells, calcium flux, dopamine EC80; AID 485344, 2010; in the data active means inhibition above about 30%; inactive means below that, where a call was filed; further: 0% is about no effect
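HEK293 T-REx D2 cells, tet-induced, calcium dye no-wash. Cpd pintool add, 180 s kinetic, then EC80 DA, 180 s kinetic. Ca flux read.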
D2 ag-1 = HTS Assay for Allosteric Agonists of the Human D2 Dopamine Receptor: Primary Screen for Agonists; D(2) dopamine receptor (Homo sapiens), P14416; HEK293 T-REx D2 cells, calcium flux agonist mode; activation, % at 2 µM; 340,000 tested, 0.53% active; AID 485358, 2010;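 active means activation over 3 SD above normal in the single-dose calcium agonist read, cut at about 30% in these data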; further: 0% is about no effect
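Tetracycline-induced HEK293 Trex cells with D2 receptor force-coupled to calcium signaling, plated overnight at 30 C and loaded with no-wash calcium dye. Calcium flux read kinetically for 180 s after compound addition; responses flag agonists.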
D2 ag-2 = Beta-Arrestin HTS for Positive Allosteric Modulators of the Human D2 Dopamine Receptor: Agonists; D(2) dopamine receptor (Homo sapiens), P14416; 360,000 tested, 0.084% active; DiscoveRx PathHunter D2 beta-arrestin, luminescence, 90 min; 100% = 57 uM dopamine signal; activation, % (test concentration not listed); in the data active means activation above about 40%
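Agonist mode: compounds alone added to overnight-plated D2 PathHunter cells for 90 min at 37 C, with 57 uM final dopamine (EC100) defining full response. Beta-arrestin recruitment detected by chemiluminescent reagent, read after 1 h at ambient temperature.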
Active calls of the source: *; ? = inconclusive; · = no result shown. The list is not random: actives were taken first. Their share in the collection is about 2.4%.

SMILES	D2 PAM-1	D2 PAM-2	D2 antag	D2 ag-1	D2 ag-2
CN1C2=C(C#N)C(c3ccccc3)(C(F)(F)F)NC(=O)N2c2ccccc21 (stereo unspecified)	13	6	32*	0	2
COc1ccc(CCNC(=O)CN(c2ccc(C)cc2)S(=O)(=O)c2ccc(OC)cc2)cc1	11	·	·	0	·
CN1/C(=C/C=N/NC(=O)c2ccc([N+](=O)[O-])cc2)C(C)(C)c2ccccc21	-17	-7	37*	0	1
Cc1cccc(NC(=S)NC2CC3CCCC(C2)N3Cc2cccs2)c1C (stereo unspecified)	-22	-24	69*	0	-1
COc1ccccc1C/C(N)=N/OC(=O)c1cccs1	-4	53*	3	0	?
CCOc1ccc(NC(=O)C2CC(=O)OC2c2ccccc2)cc1 (stereo unspecified)	1	-5	-10	0	10
c1ccc(CCNc2cnccn2)cc1	-12	-11	38*	1	7
CN(CC(=O)NC(=O)NC1CCCCC1)CC(=O)Nc1ccccc1C(F)(F)F	·	-6	·	·	1
COc1ccc(C(=O)NCC(c2ccco2)N(C)C)cc1S(=O)(=O)NCc1ccc(Cl)cc1 (stereo unspecified)	-24	-39	78*	0	-2
CC(C)c1ccc(CC(=O)N2CCC2(C)C(=O)NS(=O)(=O)c2cccc(OC(F)F)c2)cc1 (stereo unspecified)	·	-5	·	·	-3
O=C1COc2ccc(C(=O)COC(=O)c3ccc(Cl)cc3[N+](=O)[O-])cc2N1	-1	52*	9	0	?
CC(C)=CCN1CCN(Cc2c[nH]c3ccccc23)CC1CCO (stereo unspecified)	-16	-31	47*	0	-2
c1ccc(COc2ccc(OCCCCN3CCCC3)cc2)cc1	1	-23	-2	3	-6
Cc1ccc(C(=O)O/N=C(\N)c2ccccn2)c(Cl)c1	2	91*	-5	0	?
O=c1nc2s/c(=C\c3ccco3)c(=O)n2nc1Cc1ccc(F)cc1	6	-8	35*	1	0
O=C(CCN1C(=O)/C(=C/c2ccc(F)cc2)SC1=S)NC1C=CS(=O)(=O)C1 (stereo unspecified)	56*	-8	-9	0	1
CCOc1ccc(OCCSc2ccc(S(=O)(=O)N3CCN(C)CC3)cn2)cc1	-1	1	30*	1	-2
Cc1nn(Cc2ccc(F)cc2)c2sc(C(=O)Nc3nccs3)cc12	0	?	-6	-1	?
CCCCn1c2ccccc2c2nnc(SCC(=O)NC3=NN=C(c4ccccc4)CS3)nc21	7	·	70*	0	·
Cc1ccc(OCC(O)CN2CCN(Cc3ccc4c(c3)OCO4)CC2)cc1C (stereo unspecified)	-29	-22	22	0	0
C=CCn1c(COc2ccc(F)cc2)nnc1SC(C)C(=O)NCC1CCCO1 (stereo unspecified)	-13	-7	61*	0	-4
Cc1ccc(NC(=O)CN2CCN(c3ccccn3)CC2)c(Cl)c1	2	-5	-16	0	-6
CCC1=C(NCc2ccccc2)COC1=O	·	-8	·	·	1
COc1ccccc1N1CCN(C(=O)C(=O)c2cn(CC(=O)N3CCCCCC3)c3ccccc23)CC1	-18	-27	38*	0	4
CCCC[n+]1ccn(-c2nc3ccccc3nc2[N-]S(=O)(=O)c2cccs2)c1	-9	0	7	0	-4
Cc1ccc(-n2c(SCc3ccccc3F)nc3[nH]ncc3c2=O)cc1Cl	-10	·	·	1	·
Cc1ccc(S(=O)(=O)N2C[C@H]3[C@H]4C(=O)N(C)C(=O)[C@H]4CC(=O)[C@H]3[C@@H]2c2ccccc2F)cc1	·	-4	·	·	-4
COc1ccc(-c2cc(C(=O)NC(C)c3ccccn3)c3ccccc3n2)cc1OC (stereo unspecified)	44*	6	-29	0	12
CCN(CC)c1ccc(C(=O)NNC(=O)Cn2c(=O)cnc3ccccc32)cc1	·	-24	·	·	-3
Cc1ccc(-n2ncc3c2CC(C)(C)CC3NC(=O)CN2CCCC2=O)cc1 (stereo unspecified)	-8	7	9	0	-1

Bioassay records from PubChem.
